Results on 15 molecules are retold here after PubChem BioAssay (NCATS).

Results filed as inconclusive are left out. Where a call stands in place of a potency, no number is given. Calls of active or inactive are those of the source. Calls follow the shape of the dose curve; as a rule, active = well fitted inhibition curve with a large enough effect; inconclusive = small, poorly fitted or top-dose-only effect; inactive = flat fitted curve, though single readings scatter.
Also: nearly all actives have a fitted effect of over 65% in size.
Potency is read from the fitted curve at half-maximal effect.

Chain of Phospholipid hydroperoxide glutathione peroxidase GPX4 (Homo sapiens) (P36969 whole entry, looked up): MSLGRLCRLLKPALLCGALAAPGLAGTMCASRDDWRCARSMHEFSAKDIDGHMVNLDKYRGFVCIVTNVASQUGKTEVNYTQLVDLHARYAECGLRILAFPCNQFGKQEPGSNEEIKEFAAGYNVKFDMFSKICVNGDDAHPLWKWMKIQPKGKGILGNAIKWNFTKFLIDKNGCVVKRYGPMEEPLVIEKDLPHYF

The target of one experiment is Glutathione peroxidase 1 (Homo sapiens) (UniProt P07203). The experiment in a line: Primary qHTS Assay for Inhibitors of Recombinant Selenoprotein Glutathione Peroxidase 1 (GPX1) (AID 1845191). Conditions: recombinant GPX1, GR-coupled NADPH fluorescence, 15 min; series mostly up to 48.8 µM. In outline: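 10 nM GPX1 + cpd, 30 min RT; start w/ 1 mM GSH, 0.5 mM cumene hydroperoxide, 0.5 mM NADPH, 100 nM GR, 0.01% BSA; buffer 50 mM Tris-HCl pH 7.5, 2 mM EDTA, 150 mM NaCl; Fl 340/450, 0 & 15 min.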
Chain of Glutathione peroxidase 1 (Homo sapiens) (P07203 whole entry, looked up): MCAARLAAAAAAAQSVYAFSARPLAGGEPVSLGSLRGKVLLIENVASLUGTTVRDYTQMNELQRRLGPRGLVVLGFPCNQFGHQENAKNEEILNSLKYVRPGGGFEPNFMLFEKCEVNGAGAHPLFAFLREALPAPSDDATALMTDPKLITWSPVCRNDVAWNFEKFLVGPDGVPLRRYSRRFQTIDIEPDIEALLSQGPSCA
On the technique in general: In qHTS, concentration-response curves come from the screen itself.
As for `O=C(NCC(=O)N1CCCCC1)Nc1ccc2nnsc2c1`, the Potency entry is “inactive”. Still for that read-out and setting: for `COc1cc2oc(-c3ccccc3)cc(=O)c2c(OC)c1OC` the value was “inactive”. Regarding `C=C(C)CNc1ccc(C(C)C(=O)O)cc1` (stereo not given), the Potency entry was “inactive”.

`CCCCCCCCCC(=O)OCCN1CCN(CC/C=C2\c3ccccc3Sc3ccc(C(F)(F)F)cc32)CC1`: the Potency entry was “inactive”.

As to `CC(C)CCC[C@@H](C)[C@H]1CC[C@H]2[C@@H]3CC[C@H]4C[C@@H](O)CC[C@]4(C)[C@@H]3CC[C@]12C`, the Potency entry was “inactive”. Still for that read-out and setting: for `Nc1c(C(=O)Nc2ccc(F)cc2)sc2nc(-c3cccs3)cc(C(F)(F)F)c12` the value was 14.3 µM (active); for `N#Cc1ncccn1`, “inactive”.

As for `O=C1NC(=O)/C(=C/c2ccc3c(c2)OCO3)S1`, the Potency entry is “inactive”. The same measure, in the same setting: to `N#Cc1ccc(-c2csc(NN=C3CCCC3)n2)cc1` belongs “inactive”; to `CC[C@@]1(O)CC2CN(CCc3c([nH]c4ccccc34)[C@](C(=O)OC)(c3cc4c(cc3OC)N(C)C3[C@@](O)(C(N)=O)[C@H](O)[C@]5(CC)C=CCN6CC[C@@]43[C@@H]65)C2)C1` (stereo not given in full), “inactive”. Consider `CC(C)n1cnc2c(NCc3ccccc3)nc(NCCCO)nc21`, for which the Potency result was “inactive”.

The target of another experiment is Phospholipid hydroperoxide glutathione peroxidase GPX4 (Homo sapiens) (UniProt P36969). The experiment in a line: Primary qHTS Assay for Inhibitors of Recombinant Selenoprotein Glutathione Peroxidase 4 (GPX4) (AID 1845192). Conditions: recombinant GPX4, GR-coupled NADPH fluorescence, 15 min; series mostly up to 50 µM. The procedure, abridged:
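NADPH consumption, followed by fluorescence at 340/450 nm between 0 and 15 min, reports GPX4 activity via coupled glutathione reductase (100 nM). Enzyme 200 nM was pre-exposed to compound 30 min; 0.5 mM cumene hydroperoxide and 1 mM GSH served as substrates.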
Consider `CC(C)(C)NCC(O)COc1ccccc1C#N` (stereo not given), for which the Potency entry was “inactive”. Same read-out and setting: for `C=C1/C(=C/C=C2\CCC[C@]3(C)[C@@H]([C@H](C)CC[C@@H](O)C(C)C)CC[C@@H]23)C[C@@H](O)C[C@@H]1O` the value was 15.8 µM (active); for `CCC(=O)O[C@]1(C(=O)COC(C)=O)CC[C@H]2[C@@H]3CCC4=CC(=O)CC[C@]4(C)[C@H]3[C@@H](O)C[C@@]21C`, “inactive”; for `CO[C@H]1O[C@@H]2O[C@@]3(C)CC[C@H]4[C@H](C)CC[C@@H]([C@@H]1C)[C@@]24OO3`, “inactive”.
